Assay results from PubChem BioAssay (NCATS).
Records with an inconclusive call do not appear. A call without a number means that no potency is given here. Calls of active or inactive are those of the source. The call rests on the fitted dose curve; in most records, active means well fitted curve in the direction sought with a large enough effect; inconclusive means small, poorly fitted or top-dose-only effect, or another doubt; inactive means no such curve, though single readings can be large; an effect the other way counts as inactive or inconclusive.

Columns and labels:
[1] = qHTS of pediatric cancer cell lines to identify multiple opportunities for drug repurposing: Primary screen for SJ-GBM2 cells (AID 1347091)
Summary of the method: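 Viability measured as metabolically active cells via CellTiter-Glo luminescence following 48 hours of compound exposure, 11-point dilutions in confirmatory testing. 500-1,000 cells/well plated 5 hours before dosing; controls were DMSO and 2.3 µM bortezomib.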

[2] = qHTS of pediatric cancer cell lines to identify multiple opportunities for drug repurposing: Primary screen for A673 cells (AID 1347092); further: nearly all actives have a fitted effect of over 45% in size
Summary of the method: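 Cells are plated, rested 5 h, dosed by pintool, incubated 48 h, then lysed with CellTiter-Glo and read by luminescence. DMSO is the neutral control; bortezomib at 2.3 uM final is the positive control.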

[3] = qHTS of pediatric cancer cell lines to identify multiple opportunities for drug repurposing: Primary screen for SK-N-MC cells (AID 1347093)
Summary of the method: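 Metabolically active cells were quantified by ATP-dependent luminescence (CellTiter-Glo, 15 min at room temperature) following 48 h treatment. Cells had been plated at 500-1,000 per well and settled for 5 h beforehand.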

[4] = qHTS of pediatric cancer cell lines to identify multiple opportunities for drug repurposing: Primary screen for BT-37 cells (AID 1347094)
Summary of the method: (§1)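 Following a 5-hour attachment period, cells at 500-1,000/well received compounds and were cultured for 48 hours. CellTiter-Glo was added and luminescence read to estimate viable, metabolically active cells.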

[5] = qHTS of pediatric cancer cell lines to identify multiple opportunities for drug repurposing: Primary screen for NB-EBc1 cells (AID 1347095)
Summary of the method: as §1

[6] = qHTS of pediatric cancer cell lines to identify multiple opportunities for drug repurposing: Primary screen for U-2 OS cells (AID 1347096); further: nearly all actives have a fitted effect of over 50% in size
Summary of the method: (§2)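 Viability after 48 h compound treatment at 37C, 500-1,000 cells/well, read as ATP luminescence with CellTiter-Glo. Primary screens used 11-point (MIPE, 0.78 nM-46 µM) or 8-point (NPC, 0.59 nM-46 µM) final concentrations; follow-up screens used 11-point dilutions.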

[7] = qHTS of pediatric cancer cell lines to identify multiple opportunities for drug repurposing: Primary screen for Saos-2 cells (AID 1347097); further: nearly all actives have a fitted effect of over 40% in size
Summary of the method: as §1

[8] = qHTS of pediatric cancer cell lines to identify multiple opportunities for drug repurposing: Primary screen for SK-N-SH cells (AID 1347098); further: nearly all actives have a fitted effect of over 65% in size
Summary of the method: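 Cells (500-1,000/well) rested 5 h, then received compounds for 48 h; metabolically active cells were measured by CellTiter-Glo luminescence. Final concentrations spanned up to 46 µM (MIPE, 11-point) or 0.59 nM-46 µM (NPC, 8-point) in primary screens, 11-point in follow-ups.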

[9] = qHTS of pediatric cancer cell lines to identify multiple opportunities for drug repurposing: Primary screen for NB1643 cells (AID 1347099); further: nearly all actives have a fitted effect of over 50% in size
Summary of the method: as §1

[10] = qHTS of pediatric cancer cell lines to identify multiple opportunities for drug repurposing: Primary screen for LAN-5 cells (AID 1347100)
Summary of the method: as §2
Potency means the concentration at half of the fitted maximal effect.

SMILES | Potency [1] | Potency [2] | Potency [3] | Potency [4] | Potency [5] | Potency [6] | Potency [7] | Potency [8] | Potency [9] | Potency [10]
COc1cc(C)c(Sc2cnc(NC(=O)c3ccc(CNC(C)C(C)(C)C)cc3)s2)cc1C(=O)N1CCN(C(C)=O)CC1 (configuration not stated) | 4.69 µM (active) | 2.35 µM (active) | 2.09 µM (active) | 7.69 µM (active) | 0.743 µM (active) | inactive | inactive | 4.82 µM (active) | 3.72 µM (active) | 1.66 µM (active)
COc1cc([C@@H]2c3cc4c(cc3[C@@H](O[C@@H]3O[C@@H]5CO[C@@H](c6cccs6)O[C@@H]5[C@H](O)[C@@H]3O)[C@H]3COC(=O)[C@H]23)OCO4)cc(OC)c1O | 0.118 µM (active) | 0.372 µM (active) | 0.0935 µM (active) | 0.217 µM (active) | 0.0372 µM (active) | 3.72 µM (active) | 0.59 µM (active) | 5.41 µM (active) | 0.132 µM (active) | 0.0372 µM (active)
CC(=O)N[C@@H]1[C@H](O[C@@H]2c3ccc(c(Cl)c3)Oc3cc4cc(c3O[C@H]3O[C@H](CO)[C@@H](O)[C@H](O)[C@H]3NC(=O)CCCCCCCC(C)C)Oc3ccc(cc3Cl)C[C@H]3NC(=O)[C@H](N)c5ccc(O)c(c5)Oc5cc(O)cc(c5)[C@H](NC3=O)C(=O)N[C@H]4C(=O)N[C@H]3C(=O)N[C@@H]2C(=O)N[C@@H](C(=O)O)c2cc(O)cc(O[C@H]4O[C@H](CO)[C@@H](O)[C@H](O)[C@H]4O)c2-c2cc3ccc2O)O[C@H](CO)[C@@H](O)[C@@H]1O | inactive | inactive | inactive | inactive | inactive | inactive | inactive | inactive | inactive | inactive
CC(=O)OCC(=O)[C@@]12N=C(C)O[C@H]1C[C@H]1[C@@H]3CCC4=CC(=O)C=C[C@]4(C)[C@@H]3[C@@H](O)C[C@@]12C | inactive | inactive | inactive | inactive | inactive | inactive | inactive | inactive | inactive | –
CN(N=O)C(=O)N[C@H]1C(O)OC(CO)[C@@H](O)[C@H]1O (some centres not stated) | inactive | inactive | inactive | inactive | inactive | inactive | inactive | inactive | inactive | –
COc1cc2c(Nc3ccc(Cl)c(Cl)c3F)ncnc2cc1OCC1C[C@@H]2CN(C)C[C@H]2C1 | 7.43 µM (active) | 0.935 µM (active) | 2.96 µM (active) | 24.3 µM (active) | 16.6 µM (active) | 18.7 µM (active) | 16.6 µM (active) | 12.1 µM (active) | 14.8 µM (active) | 11.8 µM (active)
CCc1ccc(C(=O)Nc2cc(CN3CCN(C)CC3)cc(C(F)(F)F)c2)cc1C#Cc1cnc2ccnn2c1 | 9.35 µM (active) | 9.35 µM (active) | 1.87 µM (active) | 24.3 µM (active) | 11.8 µM (active) | 23.5 µM (active) | 14.8 µM (active) | 24.1 µM (active) | 1.18 µM (active) | –
COc1cc(OC)cc(-c2ccc3ncc4ccc(=O)n(-c5ccc(N6CCNCC6)c(C(F)(F)F)c5)c4c3c2)c1 | 4.18 µM (active) | 0.935 µM (active) | 1.32 µM (active) | 15.3 µM (active) | 3.72 µM (active) | 14.8 µM (active) | 13.2 µM (active) | 7.64 µM (active) | 11.8 µM (active) | 2.64 µM (active)
CC1(C)[C@H](O[C@H]2O[C@H](C(=O)O)[C@@H](O)[C@H](O)[C@H]2O[C@@H]2O[C@H](C(=O)O)[C@@H](O)[C@H](O)[C@H]2O)CC[C@@]2(C)[C@H]1CC[C@]1(C)[C@H]2C(=O)C=C2[C@H]3C[C@@](C)(C(=O)O)CC[C@]3(C)CC[C@]21C | inactive | inactive | inactive | inactive | inactive | inactive | inactive | inactive | inactive | inactive
OCc1ccccc1O[C@@H]1O[C@H](CO)[C@H](O)[C@H](O)[C@H]1O | inactive | inactive | inactive | inactive | inactive | inactive | inactive | inactive | inactive | inactive
CN[C@H]1[C@@H](O)[C@@H]2O[C@@H]3O[C@H](C)CC(=O)[C@]3(O)O[C@@H]2[C@@H](NC)[C@H]1O | 0.59 µM (active) | 0.0743 µM (active) | 0.166 µM (active) | 9.68 µM (active) | 8.33 µM (active) | 2.96 µM (active) | 1.87 µM (active) | 6.07 µM (active) | – | –
O=C(CCCCCCC(=O)Nc1cccnc1)NO | 7.43 µM (active) | 11.8 µM (active) | 2.96 µM (active) | 19.3 µM (active) | 4.18 µM (active) | 11.8 µM (active) | 13.2 µM (active) | 6.07 µM (active) | 2.96 µM (active) | 2.64 µM (active)
C=CC1=C(C(=O)O)N2C(=O)[C@@H](NC(=O)C(=NO)c3csc(N)n3)[C@H]2SC1 | inactive | inactive | inactive | inactive | inactive | inactive | inactive | inactive | inactive | –
O=C(NNC(=O)c1ccc(CNS(=O)(=O)c2ccc(F)c(Cl)c2)cc1)c1ccccc1 | inactive | inactive | inactive | inactive | inactive | inactive | inactive | inactive | – | –
Cc1cc(-c2nnc3n2CCCCC3)c(C)n1-c1ccccc1 | inactive | inactive | inactive | inactive | inactive | inactive | inactive | inactive | inactive | inactive
